Screening results (PubChem)
The list is not random: actives were taken first. Their share in the collection is about 1.1%.
HEK293 viab: counter-screen for SNCA expression inhibitors: cell viability; HEK-293-SNCA-luc viability, GF-AFC fluorescence, 24 h; Potency, µM (series often up to 57.1 µM), usual class: cytotoxic; hit rate 0.12% among 150,000; also: nearly all actives have a fitted effect of over 30% in size
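HEK-293-SNCA-luc cells (1500/well) plated 24 h, then exposed 24 h to a dilution series; GF-AFC added 30 min at 37C, fluorescence 405/540 nm; normalised to medium-only and DMSO wells, Hill fit.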
GPT2 inhibitor: GPT2 alanine aminotransferase inhibition | Q8TD30 | Recombinant GPT2, coupled pyruvate oxidase/HRP Amplex Red fluorescence | Potency, µM (highest dose often 57.7 µM), most hits filed as inhibitors | hit rate 0.25% among 100,000; also: nearly all actives have a fitted effect of over 60% in size
Target sequence (Q8TD30 whole entry, looked up): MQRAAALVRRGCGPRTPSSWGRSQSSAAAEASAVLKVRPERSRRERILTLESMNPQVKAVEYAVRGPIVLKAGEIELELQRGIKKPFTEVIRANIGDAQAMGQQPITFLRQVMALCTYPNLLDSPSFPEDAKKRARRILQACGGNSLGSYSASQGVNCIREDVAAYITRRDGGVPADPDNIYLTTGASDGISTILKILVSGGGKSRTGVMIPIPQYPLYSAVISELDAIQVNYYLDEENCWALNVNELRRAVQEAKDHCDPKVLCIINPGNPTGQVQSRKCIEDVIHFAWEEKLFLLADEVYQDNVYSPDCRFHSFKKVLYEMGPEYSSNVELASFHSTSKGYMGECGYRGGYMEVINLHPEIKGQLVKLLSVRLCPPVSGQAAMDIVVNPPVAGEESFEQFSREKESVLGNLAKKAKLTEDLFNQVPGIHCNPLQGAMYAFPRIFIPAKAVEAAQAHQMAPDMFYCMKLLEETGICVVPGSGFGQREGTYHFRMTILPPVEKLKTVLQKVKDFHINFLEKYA
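Recombinant GPT2 (10ng/uL) with 250uM a-KG and 2mM L-alanine, 30 min at room temperature, in HEPES pH 7.5 buffer. Pyruvate detected by pyruvate oxidase/HRP/Amplex Red fluorescence after 30 min in the dark; AOA (50uM) as positive control.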
SNCA expr inh: reduces expression of the alpha-synuclein gene; HEK-293 SNCA-luciferase knock-in, luminescence, 24 h; Potency, µM (doses to about 57.2 µM), actives largely listed as inhibitors; hit rate 0.17% among 140,000; AID 1671194; also: nearly all actives have a fitted effect of over 45% in size
IP6K1 inhibitor: IP6K1 kinase inhibition | activity change, % (series mostly up to about 58 µM) | hit rate 0.81% among 140,000 | IP6K1 kinase, ADP-Glo luminescence, 2 h; hits give low values | Q92551; in the data active = activity change below about -25%
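ADP-Glo luminescence measures ADP made by human IP6K1 during a 2 h RT reaction with ATP/IP6 (mix at 1.3 mM/130 uM); top library doses 57.5 and 19.1 uM final.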
IP6K1 inh cnf: human IP6K1 inhibition, confirmatory; AID 1645852; recombinant IP6K1 kinase, ADP-Glo luminescence, 2 h; shares compounds with IP6K1 inhibitor; hit rate 13% among 1,200; Potency, µM (top dose mostly 49 µM), actives largely listed as inhibitors; also: nearly all actives have a fitted effect of over 65% in size
Large screens that a line does not name were inactive (follow-up assays come after a bar, where shown); ! = not confirmed by another sample. Unless noted, calls follow the shape of the dose curve; as a rule, active = well fitted curve in the direction sought with a large enough effect; inconclusive = small, poorly fitted or top-dose-only effect, or another doubt; inactive = no such curve, though single readings can be large; an effect the other way counts as inactive or inconclusive.

CC(=O)c1ccc(OC(=O)c2c(-c3ccccc3Cl)noc2C)cc1	IP6K1 inhibitor -42 (no result: GPT2 inhibitor) | IP6K1 inh cnf inactive
COc1ccc(C(=O)N[C@@H]2CN(Cc3ccccc3)C[C@H]2CN(C)C)cn1	SNCA expr inh inconclusive
COc1cccc(NC(=O)CSc2nnc3scc(-c4ccc(Cl)cc4)n23)c1	IP6K1 inhibitor -36.9 (no result: GPT2 inhibitor) | IP6K1 inh cnf inactive
CC1(CNc2ccccc2)COc2ccc(C(=O)NCCc3ccccc3)cc2N1 (stereo not given)	none
Cc1ccc(Sc2c(C)nn(C(=O)COc3ccccc3)c2C)cc1	SNCA expr inh inconclusive, IP6K1 inhibitor -35.8 (no result: GPT2 inhibitor) | IP6K1 inh cnf inconclusive
CN1CCN(C(=O)c2cc(-c3cccc(C(F)(F)F)c3)nc3c2cnn3C)CC1	none
CC(C)n1ccnc1CN1CCCC12CCN(c1ccc(C(F)(F)F)cn1)CC2	none
O=C(c1ccccc1)n1nc(-c2ccco2)nc1NCc1ccccc1Cl	IP6K1 inhibitor -31 (no result: GPT2 inhibitor) | IP6K1 inh cnf inactive
Cc1ccc(C(=O)N2CCC3(CC2)CC(N(Cc2ccc(F)cc2)C2CC2)CCO3)cn1 (stereo not given)	IP6K1 inhibitor -26 | IP6K1 inh cnf inactive
O=C(O)C1=CC(=C(c2ccc(O)c(C(=O)O)c2)c2ccc(O)c(C(=O)O)c2)C=CC1=O	none (no result: IP6K1 inhibitor) | IP6K1 inh cnf 1.5µM
COc1ccc(NC(=O)N2CCc3c(C(=O)N(C)C)cccc32)cc1	SNCA expr inh inconclusive
O=C(O)CCCNc1cc(N2CCN(C3CCCCC3)CC2)c2noc3c2c1C(=O)c1ccccc1-3	HEK293 viab inconclusive, SNCA expr inh inconclusive, IP6K1 inhibitor -34 (no result: GPT2 inhibitor) | IP6K1 inh cnf inconclusive
c1csc(-c2nc3ccccn3c2Nc2ccc3c(c2)OCCO3)c1	none (no result: GPT2 inhibitor)
O=S(=O)(O)c1ccc2cc(N=Nc3cc(S(=O)(=O)O)c4cccnc4c3O)ccc2c1	HEK293 viab inconclusive, SNCA expr inh inconclusive, IP6K1 inhibitor -52 | IP6K1 inh cnf inconclusive
CC(C)Cc1nc(CN(C)C(=O)c2cccc(CCC(C)(C)O)c2)no1	SNCA expr inh inconclusive, IP6K1 inhibitor -32 | IP6K1 inh cnf inactive
C=C1c2cccc(O)c2C(O)=C2C(=O)[C@]3(O)C(O)=C(C(N)=O)C(=O)[C@@H](N(C)C)[C@@H]3[C@@H](O)[C@H]12	IP6K1 inhibitor -36.8 | IP6K1 inh cnf inactive
COc1ccc(C)cc1NC(=O)c1cc(S(=O)(=O)N2CCN(c3cccc(C)c3C)CC2)ccc1F	none (no result: GPT2 inhibitor)
CCc1cccc(CC)c1N(COC)C(=O)Cn1c(C)nc2ccccc21	SNCA expr inh inconclusive, IP6K1 inhibitor -33.0 (no result: GPT2 inhibitor) | IP6K1 inh cnf inactive
COc1ccc(CC(=O)NC2CCN(c3ccc4nnc(-c5ccccc5)n4n3)C2)cc1 (stereo not given)	none (no result: HEK293 viab, GPT2 inhibitor, SNCA expr inh)
COc1cccc(Cn2cc(S(=O)(=O)c3ccc(C)cc3)c(=O)c3cc4c(cc32)OCO4)c1	IP6K1 inhibitor -30 (no result: GPT2 inhibitor) | IP6K1 inh cnf inactive
O=C(NCc1ccc2c(c1)CCN2C(=O)c1ccncc1)c1ccccc1F	IP6K1 inhibitor -30 (no result: GPT2 inhibitor) | IP6K1 inh cnf inactive
CCCN(CCC)CCCNC(=O)Cn1cnc2sc(C)c(S(=O)(=O)N3CCCCC3)c2c1=O	IP6K1 inhibitor -27 (no result: GPT2 inhibitor) | IP6K1 inh cnf inactive
CCCN(CCC)CCCNC(=O)Cn1cnc2sc(C)c(S(=O)(=O)N3CCC(C)CC3)c2c1=O	none (no result: GPT2 inhibitor)
CCOc1cc(-c2ccc(OC(=O)c3ccc(C)cc3)c(OC)c2)cc(=O)c2c(C)oc(C)c12	IP6K1 inhibitor -27 (no result: GPT2 inhibitor) | IP6K1 inh cnf inactive
Cc1ccc(C(=O)NC2=NC(c3ccc(C)cc3)CC(=O)N2)cc1 (stereo not given)	IP6K1 inhibitor -26 (no result: GPT2 inhibitor) | IP6K1 inh cnf inactive
Cc1nn(-c2ccccc2)c2c1C(C(C)C)N(C1CCCN(C(=O)Cc3cccc(Cl)c3)C1)C2=O (stereo not given)	none (no result: HEK293 viab, GPT2 inhibitor, SNCA expr inh)
CCc1nnc(NC(=O)c2nc(S(=O)(=O)Cc3ccc(C)cc3)ncc2Cl)s1	HEK293 viab 28.2µM, SNCA expr inh inconclusive, IP6K1 inhibitor -33.1 (no result: GPT2 inhibitor) | IP6K1 inh cnf inactive
Cc1[nH]c(/C=C2\C(=O)Nc3ccccc32)c(C)c1CCC(=O)O	none (no result: HEK293 viab, GPT2 inhibitor, SNCA expr inh, IP6K1 inhibitor) | IP6K1 inh cnf inactive
Nc1nc(Nc2cccc(Cl)c2)sc1C(=O)c1ccc(F)cc1	IP6K1 inhibitor -27 (no result: GPT2 inhibitor) | IP6K1 inh cnf inactive
O=C(C1CCCC1)N1CC2(CCCN(Cc3ccc(Cl)cc3)C2)Cc2ccccc21 (stereo not given)	none
Cc1ccc(NC(=O)CCCn2nc(C)c3c(C)n(-c4ccccc4)nc3c2=O)cc1Cl	none (no result: GPT2 inhibitor)
COc1cccc(NC(=O)CN2CCCN(S(=O)(=O)c3ccc(Br)cc3)CC2)c1	none (no result: GPT2 inhibitor)
COC(=O)N(C)Cc1cccc(N2CCN(C(=O)c3c(Cl)cccc3Cl)CC2)c1	none (no result: HEK293 viab, GPT2 inhibitor, SNCA expr inh)
CC(C)CCN(Cc1ccco1)C(=O)Cn1ncc2c([nH]c3ccccc32)c1=O	SNCA expr inh inconclusive, IP6K1 inhibitor -29 (no result: GPT2 inhibitor) | IP6K1 inh cnf inactive
